According to PubChem BioAssay AID1159580 (chemical genetic matrix, 2015):
Hit rate of the full screen: of about 5,500 compounds, about 2,000 (36%) were called active. About 18% were inconclusive and are not listed. Rule as the data show it: active = normalized growth mostly below about 0.91 (no sharp cut-off); inconclusive = no clear call, values can overlap the other calls; inactive = mostly above about 0.92. The list shows a part of the results.

Test: chemical genetic growth profiling, strain panel (AID 1159580);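 also: tested at 20 µM; growth read once vehicle control cultures reached saturation at 30 °C; 1 = growth at the plate median or of vehicle wells; lower values mean less growth of the strain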
Conditions: S. cerevisiae deletion strains, growth OD

Measured: normalized growth

COP(=O)(OC)C(O)C(Cl)(Cl)Cl (stereo not drawn)
inactive: locus YHR030C, strain SLT2, hits give low values 0.998 | locus YHR079C, strain IRE1, hits give low values 1.03 | locus YJL095W, strain BCK1, hits give low values 1.01 | locus YJR066W, strain TOR1, hits give low values 0.938 | locus YLR113W, strain HOG1, hits give low values 1 | locus YNL183C, strain NPR1, hits give low values 0.962 | locus YOR231W, strain MKK1, hits give low values 1.03 | locus YPL256C, strain CLN2, hits give low values 0.988
